Screening data as filed in PubChem.
Shown are actives, neighbours in structure and some others; about 3.8% of the full set was active somewhere.
Jurkat NFkB inh: lowers PMA/ionomycin-induced NF-kB signal in Jurkat cells; PMA/ionomycin-induced NF-kB luciferase reporter, luminescence; inhibition, % at 4 µM; hit rate 0.53% among 330,000; in the data active = inhibition above about 50%
697 NFkB inh: inhibitors of the PMA/ionomycin-induced NF-kB reporter in 697 B cells; hit rate 0.33% among 330,000; inhibition, % at 4 µM; 697 B-cell NF-kB luciferase reporter, 16 h; in the data active = inhibition above about 35%
Gli-Sufu block: antagonists of Gli-Sufu signaling. Sufu-KO-LIGHT fibroblasts, Gli luciferase reporter luminescence. inhibition, % at 5 µM. hit rate 0.74% among 340,000;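 active = inhibition above about 55%, limit read from the data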
Mdm2-MdmX inh: disrupts the human Mdm2-MdmX interaction; inhibition, % at 8 µM; AID 485346; hit rate 3% among 330,000; O15151+Q00987; SaOS-2 split-luciferase Mdm2/MdmX complementation, luminescence;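 active = inhibition of at least 50% at 8 µM in the primary screen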
Target sequence (O15151 whole entry, looked up): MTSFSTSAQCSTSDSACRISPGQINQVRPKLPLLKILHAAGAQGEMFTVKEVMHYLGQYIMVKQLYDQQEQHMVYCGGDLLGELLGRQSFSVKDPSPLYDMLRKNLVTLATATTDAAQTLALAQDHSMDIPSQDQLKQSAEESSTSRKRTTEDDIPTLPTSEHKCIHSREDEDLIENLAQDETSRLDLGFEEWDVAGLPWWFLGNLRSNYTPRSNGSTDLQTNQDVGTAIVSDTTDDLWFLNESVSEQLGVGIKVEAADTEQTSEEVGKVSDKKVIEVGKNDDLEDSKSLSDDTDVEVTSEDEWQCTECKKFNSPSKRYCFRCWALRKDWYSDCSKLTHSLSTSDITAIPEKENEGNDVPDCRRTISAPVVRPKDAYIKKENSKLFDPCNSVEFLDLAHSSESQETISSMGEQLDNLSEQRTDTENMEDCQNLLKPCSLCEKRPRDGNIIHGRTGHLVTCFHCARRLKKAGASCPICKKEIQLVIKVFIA
Target sequence (Q00987 whole entry, looked up): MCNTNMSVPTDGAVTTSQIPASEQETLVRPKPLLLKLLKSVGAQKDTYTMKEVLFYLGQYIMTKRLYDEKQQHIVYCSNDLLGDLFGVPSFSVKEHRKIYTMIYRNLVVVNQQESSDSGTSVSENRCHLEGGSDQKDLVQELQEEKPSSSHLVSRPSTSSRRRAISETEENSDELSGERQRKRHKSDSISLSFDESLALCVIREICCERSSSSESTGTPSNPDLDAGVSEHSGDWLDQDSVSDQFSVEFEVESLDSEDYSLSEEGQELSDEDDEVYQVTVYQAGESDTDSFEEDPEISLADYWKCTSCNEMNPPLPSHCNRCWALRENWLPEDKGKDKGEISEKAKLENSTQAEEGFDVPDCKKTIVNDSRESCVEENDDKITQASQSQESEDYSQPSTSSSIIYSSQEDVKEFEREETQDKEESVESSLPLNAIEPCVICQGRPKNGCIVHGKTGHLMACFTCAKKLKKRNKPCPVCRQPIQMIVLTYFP
Shn3 inh set2: reduces Shn3 3'UTR luciferase signal in osteoblasts | AID 588674 | Clone20 osteoblast Shn3 3'UTR firefly luciferase, 24 h | inhibition, % at 12.5 µM | hit rate 0.52% among 360,000;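 active = mean inhibition of at least 75% with every replicate also reaching 75%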
Mdm2 MdmX conf: human Mdm2/MdmX binding inhibition, confirmed; shares compounds with Mdm2-MdmX inh; luminescent assay; inhibition, % at 8 µM; hit rate 55% among 10,000; in the data active = inhibition above about 40%
Full FLuc ctr: inhibits full-length luciferase, flagging false Mdm2/MdmX hits. shares compounds with Mdm2-MdmX inh. SaOS-2 full-length luciferase counterscreen, luminescence. inhibition, % at 8 µM. hit rate 77% among 6,200. AID 504607;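 active = mean inhibition at 8 µM reaching about 37%, which flags the compound as non-specific, limit read from the data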;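 note: p53-null SaOS-2 cells with luciferase driven by a doxycycline-inducible promoter; compound on cells about two nights before reading with doxycycline added after day one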
Numbers stand for hits; i = inactive; nt = no result shown.

SMILES	Jurkat NFkB inh	697 NFkB inh	Gli-Sufu block	Mdm2-MdmX inh	Shn3 inh set2	Mdm2 MdmX conf	Full FLuc ctr
CCn1c(=O)c(C(=O)Nc2ccccc2S(N)(=O)=O)c(O)c2ccccc21	i	i	i	56	i	i	nt
Cc1nc(C(=O)Nc2ccccc2Cl)cc2c1[nH]c1ccccc12	i	i	i	80	i	57	56
COc1ccc(CNCCCC(=O)Nc2c(Cl)ccc(C)c2Cl)cc1OC	i	i	i	i	i	nt	nt
O=C(NNC1CC(=O)N(c2ccc(Br)cc2)C1=O)c1cccs1 (stereo not given)	i	i	i	i	i	nt	nt
CC(C)(C)c1nc(NC(=O)Nc2ccccc2)sc1Br	i	i	i	66	i	i	nt
CC1CCC(NC(=O)C2CCC(CNS(=O)(=O)c3cccc4nsnc34)CC2)CC1 (stereo not given)	i	i	i	56	i	i	nt
CCN(CC)C(=O)c1[nH]cnc1C(=O)Nc1ccc(Cl)cc1	i	i	i	i	i	nt	nt
Cc1ccc(NC(=O)c2cc(C(=O)c3cc(Cl)ccc3O)cn(-c3ccc(C)cc3)c2=O)cc1	i	i	i	88	i	86	44
Cc1cccc(-c2noc(CCC(=O)NCc3ccco3)n2)c1	i	i	i	i	i	nt	nt
O=C(CN1CCCC1)N1c2ccccc2Sc2ccc(Cl)cc21	i	i	i	i	i	nt	nt
CS(=O)(=O)c1ncc(Cl)c(C(=O)Nc2ccc(OC(F)F)cc2)n1	i	i	i	92	93	100	52
Cc1ccc2c(SCC(=O)NCc3ccco3)nc(-c3ccc(F)cc3)nc2c1	i	i	i	82.2	i	i	nt
COc1cc(C(=O)Oc2ccccc2/C=N/NC(=O)c2ccc(Cl)cc2Cl)cc(OC)c1OC	i	i	i	56	i	i	nt
CCN(C(=O)COC(=O)c1c2c(nc3ccccc13)/C(=C/c1ccccc1)CC(C)C2)C1CCS(=O)(=O)C1 (stereo not given)	i	i	i	53	i	52	55
COc1ccc(C2CC(c3ccccc3F)=NN2c2ccc(S(N)(=O)=O)cc2)cc1 (stereo not given)	nt	i	i	i	i	nt	nt
O=C(/C=C/C=C/c1ccccc1)CC1(O)C(=O)N(CCc2ccccc2)c2ccccc21 (stereo not given)	i	i	i	52.6	i	i	nt
Cc1ccc(-n2c(O)c(/C=N/Nc3ccc(S(=O)(=O)N4CCOCC4)cc3[N+](=O)[O-])c3ccccc3c2=O)c(C)c1	i	i	i	55	i	i	nt
CCc1ccc(N(CC(=O)NC(C)C)C(=O)CCC(=O)Nc2ccccn2)cc1	i	i	i	i	i	nt	nt
COc1ccc(Cl)cc1NC(=O)Cn1c(NCCO)nc2ccccc21	i	i	i	i	i	nt	nt
CCN1C(=O)/C(=C\N(C)C)NC1=S	i	i	i	i	i	nt	nt
O=C1c2cccc3cccc(c23)C(=O)N1CC1CCN(CC(O)COc2ccc3ccccc3c2)CC1 (stereo not given)	i	i	i	73	i	i	52
CCC(=NCCc1c(C)[nH]c2ccccc12)C1=C(O)CC(c2ccccc2)CC1=O (stereo not given)	i	i	i	71	i	52	50
Cn1ccsc1=NC(=O)c1ccc(S(C)(=O)=O)c([N+](=O)[O-])c1	i	i	i	50.8	i	i	nt
Cc1ccc2[nH]cc(C(=O)CCl)c2c1	i	i	i	82.4	i	67.5	57.6
COc1ccccc1-c1sc2cc3c(cc2c1-c1ccc(OCCN2CCCCC2)cc1)OCO3	i	i	i	98.0	i	42.4	38.8
O=C(Nc1ccc2nn(-c3ccccc3)nc2c1)c1cccnc1	i	i	i	i	i	nt	nt
CC(OC(=O)c1cccc(S(=O)(=O)N2CCCCC2)c1)C(=O)NC1CCCCC1C (stereo not given)	i	i	i	i	i	nt	nt
NC(=S)N/N=C/c1ccc(C(F)(F)F)cc1	i	i	i	i	i	nt	nt
COCCN(Cc1nc2ccccc2c(=O)[nH]1)C(=O)COc1cccc(C(C)=O)c1	i	i	i	i	i	nt	nt
